According to the supplement of paper PMC7830784:

system: Brugia pahangi adult female; assay: IC50 motility inhibition on day 3; settings: 3 days
Description: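 Single adult female Brugia pahangi worms in 24-well plates (RPMI-1640, 5% FBS, 37 °C) were treated with 10 µM of each compound from a 2121-drug library (4 replicates; 1% DMSO vehicle and 10 µM auranofin controls). Motility was recorded with WormAssay dark-field imaging, and % inhibition of motility on day 3 is relative to vehicle. IC50 values for selected hits come from a 6-point dilution series (30 to 0.1 µM) fitted in GraphPad Prism.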

In order of rising “IC50 motility inhibition on day 3” value:
1. [O-][n+]1ccccc1[S-].[O-][n+]1ccccc1[S-].[Zn+2] [pyrithione zinc]  96.3 nM
2. CC(=O)[O][Hg][c]1ccccc1 [phenylmercuric acetate]  179 nM
3. C[CH2][Hg][S]c1ccccc1C(=O)[O-].[Na+] [thimerosal]  406 nM
4. CC[C@@H](C(=O)[C@@H](C)[C@@H](O)[C@H](C)[C@@H]1O[C@@H]([C@@H](CC)C(=O)O)CC[C@@H]1C)[C@H]1O[C@]2(C=C[C@@H](O)[C@]3(CC[C@@](C)([C@H]4CC[C@](O)(CC)[C@H](C)O4)O3)O2)[C@H](C)C[C@@H]1C [salinomycin]  635 nM
5. C[C@@H]1O[C@@H](O[C@@H]2C=C3CC[C@@H]4[C@H](CC[C@]5(C)[C@@H](c6ccc(=O)oc6)CC[C@]45O)[C@@]3(C)CC2)[C@H](O)[C@H](O)[C@H]1O [proscillaridin]  731 nM
6. Oc1cccc2cccnc12 [oxyquinoline]  1500 nM
7. O=c1[nH]c2ccccc2n1C1CCN(CCCC(c2ccc(F)cc2)c2ccc(F)cc2)CC1 [Pimozide]  2520 nM
8. CCCCCCCCCCCCCCCC[n+]1ccccc1 [cetylpyridinium chloride]  3400 nM
9. N[C@@H]1C[C@H]1c1ccccc1.N[C@H]1C[C@@H]1c1ccccc1 [tranylcypromine]  6150 nM
10. CNC(=O)Oc1ccc2c(c1)[C@]1(C)CCN(C)[C@@H]1N2C [(-)-Physostigmine]  13600 nM
